# ELG1 DNA repair = inhibitors of ELG1-dependent DNA repair in HEK293T cells | HEK293T ELG1-luciferase reporter, luminescence, 16 h; DNA damage induced by 5-fluorouridine | Potency, µM (highest dose often 46.1 µM), for the others: at the highest dose activity change, negative = inhibition, actives largely listed as inhibitors | 2.3% of 330,000 active | AID 504467; further: potency means the concentration at half of the fitted maximal effect; nearly all actives have a fitted effect of over 55% in size
#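 Luminescence from the luciferase reporter, measured 30 min after ONE-Glo reagent at room temperature, was the read-out. Beforehand, 2,000 cells per well were exposed for 16 hr at 37 °C to 5-fluorouridine together with compound or vehicle.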
# DT40 TDP1 CPT = DT40-hTDP1 cell growth loss with CPT. chicken DT40 Tdp1-/-;hTDP1 cells + 20 nM CPT, ATP luminescence, 48 h. Potency, µM (top dose mostly 46.2 µM), for the others: top-dose activity change, negative = growth inhibition, usual class: inhibitors. 12% of 420,000 active; further: potency means the concentration at half of the fitted maximal effect; nearly all actives have a fitted effect of over 55% in size
#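 Cell growth measured by CellTiter-Glo luminescence after a minimum 48 h, 37 C compound exposure with 20 nM CPT in Tdp1-knockout DT40 cells stably expressing hTDP1, seeded 400/well; qHTS titration format.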
# IL-1B inflam inh = inflammasome signaling inhibition, IL-1 beta readout | 4.7% of 360,000 active | THP-1 LPS/ATP IL-1B secretion, AlphaLISA, 16 h; active compounds read low | AID 743279 | activity change, % at 57.5 µM; in the data active means activity change below about -50%; inconclusive means mostly about -30% to -49%
#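 Secreted IL-1B measured by AlphaLISA bead assay after 16 h compound exposure of THP-1 cells; compounds (final up to 57.5 uM) added 1 h before LPS (250 ng/mL) and ATP (1.25 mM) stimulation; lower signal means less secretion.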
# TDP1 cell noCPT = qHTS for Inhibitors of human tyrosyl-DNA phosphodiesterase 1 (TDP1): qHTS in cells in absence of CPT; DT40 Tdp1-/- hTDP1 cells, no CPT, ATP luminescence, 48 h; Potency, µM (top dose mostly 46.2 µM), inactives show top-dose activity change, negative = growth inhibition, most hits filed as inhibitors; 15% of 420,000 active; AID 686978, 2013; further: potency means the concentration at half of the fitted maximal effect; nearly all actives have a fitted effect of over 55% in size
#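 Chicken DT40 Tdp1-/- cells complemented with human TDP1, screened without camptothecin (DMSO vehicle only), 400 cells/well. Compounds pin-transferred, cells incubated at 37 °C for at least 48 hr. Growth read as ATP-dependent luminescence (CellTiter-Glo, 30 min at RT).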
# HT1080-NT tox = kills 2HG-producing HT-1080-NT fibrosarcoma cells; HT-1080-NT fibrosarcoma viability, CellTiter-Glo ATP luminescence, 48 h; 1.6% of 360,000 active; Potency, µM (highest dose often 46.1 µM), for inactives: top-dose activity, negative = less viability, usual class: cytotoxic;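 further: NT is the 2HG producing partner of a matched IDH1 knockdown line; potency means the concentration at half of the fitted maximal effect; 0% = DMSO-treated cells and -100% = media-only wells without cells; nearly all actives have a fitted effect of over 55% in size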
#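 Compounds were tested in concentration-response format on HT-1080-NT cells for 48 hours at 37 degrees C. Cell viability came from CellTiter-Glo luminescence; curves were classified by r2, response magnitude and activity.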
# HT1080 IDH1KD tx = kills HT-1080 cells with IDH1 knockdown; HT-1080 IDH1 knockdown viability, ATP luminescence, 48 h; Potency, µM (highest dose often 46.1 µM), inactives show at the top dose activity, negative = toxicity, actives largely listed as cytotoxic; 2% of 360,000 active; AID 686971;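 further: potency means the concentration at half of the fitted maximal effect; 0% = DMSO wells and -100% = cell-free medium wells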
#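 Knockdown cells (IDH1KD HT-1080) received compounds 2 h after plating at 750 cells/well and were kept 48 h at 37 °C in 5% FBS RPMI. A CellTiter-Glo luminescence read gave % activity for curve fitting.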
# * hit, by the source's call; ? = inconclusive; . = no result given; [ ] = another dose, or the depositor's remark. An excerpt weighted towards active compounds, which were near 19% of everything screened. Unless noted, the call rests on the fitted dose curve; in most records, active means well fitted curve in the direction sought with a large enough effect; inconclusive means small, poorly fitted or top-dose-only effect, or another doubt; inactive means no such curve, though single readings can be large; an effect the other way counts as inactive or inconclusive. Unless noted, on the % scale 0 is the no-effect control and ±100 the full control effect.
SMILES,ELG1 DNA repair,DT40 TDP1 CPT,IL-1B inflam inh,TDP1 cell noCPT,HT1080-NT tox,HT1080 IDH1KD tx
c1ccc2nc(-c3cc4ccccc4s3)ccc2c1,.,-29%,.,-26%,.,.
Oc1ccc(O)c(Cc2nc3ccccc3s2)c1,?,?,-55*,?,?,16µM*
Cc1ccc(CCNC(=O)c2cc3c(-c4ccccc4F)nn(C)c3s2)cc1,.,-25%,.,?,.,.
CCOC(=O)c1c(C)[nH]c(C)c1S(=O)(=O)N1CCC(C(=O)Nc2ccc(F)cc2F)CC1,.,-3%,.,1%,.,.
O=c1oc2ccccc2nc1/C=C(O)/C=C/c1ccc(F)cc1,?,9.2µM*,-14,15µM*,3%,1%
Cc1occc1C(=O)N1CCCC(CO)(Cc2ccc(F)cc2F)C1 (stereo unspecified),-2%,-2%,-12,-23%,2%,7%
N=c1sccn1CC(=O)Nc1ccccc1Sc1ccccc1,-14%,-21%,-55*,?,-7%,-20%
CCOC(=O)c1cc(C)n(CC2CCC(C(=O)Nc3ccc(C(C)=O)cc3)CC2)c1C (stereo unspecified),.,12µM*,.,10µM*,.,.
Cc1cccc(NC(=O)c2nc[nH]c2C(=O)N[C@@H](Cc2ccccc2)C(=O)OC(C)(C)C)c1,?,?,-58*,?,?,?
O=C(NCc1cccs1)c1ccc(CSc2nc3cccnc3n2Cc2ccccc2)cc1,.,?,.,15µM*,.,.
Cc1cccnc1CN1CCN(C(=O)c2cc(COc3ccc4ncccc4c3)on2)CC1,?,5.8µM*,-24,7.3µM*,-6%,?
C[C@H]1CN([C@@H](C)CO)C(=O)Cc2cc(NS(=O)(=O)c3cn(C)cn3)ccc2O[C@@H]1CN(C)C(=O)Nc1ccc(F)cc1,20%,-7%,4,6%,25%,-3%
Cc1nc(N2C(=O)c3oc4ccccc4c(=O)c3C2c2ccccc2F)sc1C (stereo unspecified),.,2%,.,-5%,.,.
CCN(CC(F)(F)C(F)F)S(=O)(=O)c1ccc(NC(=O)OC)cc1,-22%,26µM*,19,16µM*,-24%,-16%
CCOc1ccc(NC(=O)CN(C)C(=O)c2cn(-c3ccc(F)cc3)nc2-c2cccc(OC)c2)cc1OCC,9.2µM*,?,-4,?,-11%,-12%
CCc1cccc(CC)c1-n1c(SCC(=O)N2CCc3ccccc32)nc(O)cc1=O,-5%,1%,43,?,?,?
Cc1ccc(/C=N/n2c(C)nnc2C)cc1,22%,-8%,26,-1%,-3%,-6%
CC1CN(C(=O)N2CCC(C(=O)NCc3ccco3)CC2)c2ccccc2O1 (stereo unspecified),.,5%,.,-19%,.,.
COc1cccc(/C=N/Nc2ncnc3scc(-c4ccccc4)c23)c1O,7.3µM*,1µM*,46,1.5µM*,?,?
Cc1ccccc1OCCNc1cc(N2CC(C)NC(C)C2)ccc1[N+](=O)[O-] (stereo unspecified),-19%,15µM*,?,?,?,?
CC(C)(C)[C@H]1CCC(=O)N([C@H](CSc2ccccc2)Cc2ccccc2)CC1,-16%,23µM*,-8,?,15%,8%
COc1ccc(/C=N/Nc2cc(C)nc(N3CCOCC3)n2)cc1OC,3%,3%,-24,?,-3%,-13%
Cc1ccc(C(O)(COC(=O)C(C)C)COC(=O)C(C)C)c(O)c1,-6%,4.6µM*,1,3.7µM*,-1%,-13%
CC(C)c1nnc2n1N=C(c1ccc(Cl)cc1)CS2,-7%,-20%,-26,-13%,6%,-1%
CCOC(=O)[C@]12CCCC=C1N(Cc1ccc3c(c1)OCO3)C(=O)[C@H](CC(=O)NCCC(C)C)C2,.,?,-5,?,-11%,-7%
SMILES,ELG1 DNA repair,DT40 TDP1 CPT,IL-1B inflam inh,TDP1 cell noCPT,HT1080-NT tox,HT1080 IDH1KD tx
CCN(CC)Cc1c(C(=O)N/N=C/c2ccccn2)nnn1-c1nonc1N,6%,6%,37,5%,0%,-2%
N#Cc1c(NC(=O)c2ccccc2)sc2c1CCC2,?,18µM*,20,16µM*,?,?
CCn1cc(C(=O)N2CCN(c3cccc(C)c3C)CC2)c2cc(OC)c(OC)cc2c1=O,.,21µM*,.,21µM*,.,.
COc1ccc(OC)c(-c2cc(Cl)c3c(c2)CC(CNC(=O)C(C)N2CCOCC2)O3)c1 (stereo unspecified),.,-1%[9.04 µM],.,?,.,.
Cc1noc(C)c1CSCC(=O)Oc1ccc(N(C)S(=O)(=O)c2ccc(Cl)cc2)cc1,2%,4%,-4,-19%,15%,12%
Cn1c(=O)c([N+](=O)[O-])c(NCCc2ccccc2)c2ccccc21,-23%,?,-10,16µM*,-3%,-20%
COc1ccc(CNC(=O)C[C@H]2C[C@H](C(=O)N3CCCCC3)[C@@]3(CCc4ccccc4)c4[nH]c5ccc(Cl)cc5c4CCN3C2=O)cc1OC,-29%,10µM*,-16,10µM*,3%,1%
COc1ccc(NS(=O)(=O)c2cccc(C(=O)N(C)CC(=O)Nc3ccc(C)cc3)c2)cc1,1%,-9%,-11,0%,1%,1%
CC1CCC(C(C)C)C(OC(=O)CSc2nc(N)cc(=O)[nH]2)C1 (stereo unspecified),14%,?,25,?,-2%,-3%
Cc1ccc(CN2CCN(/N=C/c3cccnc3)CC2)cc1,-3%,-8%,0,-29%,-4%,2%
CCN(CC)CCNC(=O)c1ccc(NC(=O)c2cn(-c3ccc(F)cc3)nc2-c2cccc(OC)c2)cc1,?,?,-90*,?,23µM*,21µM*
Cc1ccc(-c2nnc(CSc3nc4cc5c(cc4cc3C)OCO5)o2)cc1,?,?,-4,21µM*,4%,29%
CCCCNC(=O)Nc1ccc2c(c1)N(C)C(=O)c1ccccc1S2,-17%,?,19,16µM*,-30%,-29%
CCOC(=O)C1CCN(C2CCN(C(=O)c3oc4c(C)c(C)ccc4c3C)CC2)CC1,?,?,?,-26%,?,-16%
COc1ccc(CNC(=O)C2CCC(=O)N(CCCN3CCCC3=O)C2)c(OC)c1 (stereo unspecified),-3%,-3%,4,21%,12%,16%
Cc1ccc2oc(=O)c3cc(C(=O)Nc4ccc(C)c(F)c4)sc3c2c1,.,4%,.,-5%,.,.
CCOC(=O)c1c(NC(=O)c2cc(-c3ccc(O)cc3)on2)sc(C(C)=O)c1C,2%,4.6µM*,-2,5.8µM*,22%,5%

# Source: PubChem (National Center for Advancing Translational Sciences (NCATS))
